Experimental data: PubChem BioAssay
Calls of active or inactive are those of the source. Unless noted, how the calls were made is not given here.

Tests used:
[1] = A549 cell viability effects, profiling panel, calcein-AM fluorescence, 48 h, basal (AID 1162); conditions: higher = more signal; further: test concentration not given here
[2] = adipocyte viability effects, profiling panel, cell-based, 3T3-L1 adipocytes, calcein-AM fluorescence, 48 h, basal (AID 1163); conditions: 3T3-L1 adipocytes viability, higher = more signal; further: test concentration not given here
[3] = HepG2 cell viability effects, profiling panel, calcein-AM fluorescence, 48 h, basal (AID 1164); conditions: higher = more signal; further: test concentration not given here
[4] = MM1S cell viability effects, profiling panel, calcein-AM fluorescence, 48 h, basal (AID 1165); conditions: higher = more signal;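 further: viability of MM1S multiple myeloma cells under basal unstimulated conditions; test concentration not given here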
[5] = basal RPMI8226 viability, no added stimulus, profiling panel, cell-based, calcein-AM fluorescence, 48 h, PK04 Diversity Set (AID 1166); conditions: RPMI8226 myeloma viability, higher = more signal;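 further: cells grown under basal conditions without added stimulus; test concentration not given here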
[6] = basal HepG2 mitochondrial membrane potential changes, profiling panel, cell-based, JC-1 fluorescence, 24 h, 100 nL compound (AID 1167); conditions: higher = more signal; further: test concentration not given here
[7] = basal 3T3-L1 adipocyte mitochondrial potential changes, profiling panel, cell-based, JC-1 fluorescence, 3T3-L1 adipocytes, 24 h, 100 nL compound (AID 1168); conditions: JC-1 mitochondrial fluorescence, higher = more signal, called active from +8 up or from −8 down; further: test concentration not given here
[8] = basal RPMI8226 mitochondrial membrane potential changes, profiling panel, cell-based, JC-1 fluorescence, 24 h, 100 nL compound (AID 1169); conditions: RPMI8226 myeloma, JC-1 mitochondrial potential fluorescence, higher = more signal; further: test concentration not given here
[9] = basal MM1S mitochondrial membrane potential changes, profiling panel, cell-based, JC-1 fluorescence, 24 h, 100 nL compound (AID 1170); conditions: higher = more signal; further: test concentration not given here
[10] = A549 lung cancer cell viability effects, profiling panel, resazurin fluorescence, 24 h, PK04 Diversity Set (AID 1171); conditions: higher = more signal, called active from +8 up or from −8 down; further: test concentration not given here
[11] = HepG2 liver cancer cell viability effects, profiling panel, resazurin fluorescence, 24 h, PK04 Diversity Set (AID 1172); conditions: higher = more signal; further: test concentration not given here
[12] = basal S. cerevisiae growth modulation, no modifier, primary screen, OD600, strain BY4716, 24 h, basal condition (AID 1173); conditions: OD600, 24 h, higher = more signal, called active from +8 up or from −8 down
[13] = MM1S myeloma cell viability, profiling panel, resazurin fluorescence, basal, 24 h, PK04 Diversity Set (AID 1174); conditions: higher = more signal, called active from +8 up or from −8 down;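 further: MM1S multiple myeloma cell line; test concentration not given here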
[14] = molecular target: Dihydroorotate dehydrogenase (quinone), mitochondrial (Plasmodium falciparum (isolate 3D7)) (UniProt Q08210); experiment: PfDHODH enzyme inhibitors, primary screen, biochemical, C-terminal His tag, absorbance 600 nm (AID 1175); conditions: DCIP absorbance 600 nm, higher = more signal, called active from +8 up or from −8 down;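 further: recombinant parasite enzyme with a five histidine tag at its C terminus; test concentration not given here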
Dihydroorotate dehydrogenase (quinone), mitochondrial (Plasmodium falciparum (isolate 3D7)), sequence (Q08210 whole entry, looked up): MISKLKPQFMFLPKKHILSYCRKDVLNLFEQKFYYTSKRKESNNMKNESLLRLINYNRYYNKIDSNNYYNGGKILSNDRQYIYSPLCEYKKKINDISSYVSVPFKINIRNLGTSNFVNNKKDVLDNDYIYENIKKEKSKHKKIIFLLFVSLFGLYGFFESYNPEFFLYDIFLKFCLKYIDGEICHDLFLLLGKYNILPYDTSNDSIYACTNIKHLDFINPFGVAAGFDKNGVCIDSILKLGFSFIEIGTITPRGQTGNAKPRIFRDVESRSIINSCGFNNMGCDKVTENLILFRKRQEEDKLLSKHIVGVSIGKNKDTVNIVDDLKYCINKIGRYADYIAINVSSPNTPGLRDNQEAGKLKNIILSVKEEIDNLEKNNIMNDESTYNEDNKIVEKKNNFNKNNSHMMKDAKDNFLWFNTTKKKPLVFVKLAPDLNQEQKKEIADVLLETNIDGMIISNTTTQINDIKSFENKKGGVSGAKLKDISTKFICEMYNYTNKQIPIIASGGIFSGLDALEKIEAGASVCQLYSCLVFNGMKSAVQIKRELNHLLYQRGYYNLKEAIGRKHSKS

[15] = P. aeruginosa biofilm formation inhibitors, primary screen, strain PAO1, LB-PBS medium, absorbance 600 nm (AID 1176); further: test concentration not given here; conditions: P. aeruginosa PAO1 growth/biofilm, A600, 12 h; higher = more signal
[16] = S. cerevisiae RM11-1a growth modifiers, primary screen, strain RM11-1a, OD600, basal, 24 h (AID 1177); conditions: OD600, 24 h, higher = more signal, called active from +8 up or from −8 down;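 further: cultures grown under basal conditions with no added stressor; test concentration not given here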
[17] = E. coli acrAB mutant growth effects, primary screen, E. coli filamentation inducers, strain DRC39, OD650, 24 h (AID 1178); conditions: higher = more signal, called active from +8 up or from −8 down;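 further: growth measured as culture turbidity by optical density at 650 nm; test concentration not given here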
[18] = E. coli acrAB mutant growth effects, primary screen, E. coli filamentation inducers, strain DRC39, OD650, 48 h (AID 1179);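 further: screen aims at cell division blockers that make cells filament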; conditions: E. coli DRC39 delta-acrAB growth, higher = more signal, called active from +8 up or from −8 down
[19] = RPMI8226 myeloma cell viability, profiling panel, resazurin fluorescence, basal, 24 h, PK04 Diversity Set (AID 1180); conditions: higher = more signal;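 further: RPMI8826 multiple myeloma cell line at 5000 cells per well; test concentration not given here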
[20] = molecular target: E3 ubiquitin-protein ligase XIAP (Homo sapiens) (UniProt P98170); experiment: XIAP binders, primary screen, biophysical, small-molecule microarray, fluorescence 635 nm (AID 1181); conditions: small-molecule microarray binding, higher = more signal;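 further: score merges 667 nm emission and signal to noise over triplicate slides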
E3 ubiquitin-protein ligase XIAP (Homo sapiens), sequence (P98170 whole entry, looked up): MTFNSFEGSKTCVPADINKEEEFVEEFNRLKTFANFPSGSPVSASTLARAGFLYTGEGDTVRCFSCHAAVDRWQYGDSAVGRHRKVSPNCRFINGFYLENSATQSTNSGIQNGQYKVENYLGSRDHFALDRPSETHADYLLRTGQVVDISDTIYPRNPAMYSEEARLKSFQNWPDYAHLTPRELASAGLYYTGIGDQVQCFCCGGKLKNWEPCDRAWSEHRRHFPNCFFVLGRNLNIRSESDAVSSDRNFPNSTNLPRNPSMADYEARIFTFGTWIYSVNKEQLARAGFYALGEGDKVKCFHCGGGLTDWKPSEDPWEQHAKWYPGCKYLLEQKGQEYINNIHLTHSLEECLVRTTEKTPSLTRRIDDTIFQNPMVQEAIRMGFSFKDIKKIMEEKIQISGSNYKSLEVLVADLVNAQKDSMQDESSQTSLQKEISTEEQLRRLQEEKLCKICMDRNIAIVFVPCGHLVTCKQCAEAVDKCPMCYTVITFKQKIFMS

Structure (SMILES)	z-score [1]	z-score [2]	z-score [3]	z-score [4]	z-score [5]	z-score [6]	z-score [7]	z-score [8]	z-score [9]	z-score [10]	z-score [11]	z-score [12]	z-score [13]	composite z-score [14]	z-score [15]	z-score [16]	z-score [17]	z-score [18]	z-score [19]	composite z-score [20]
COc1ccc(C(=O)Nc2cccc(CN3C(=O)[C@@]4(O[C@@H](CC(=O)N5Cc6ccccc6C[C@H]5CO)[C@H]([Si](C)(C)c5ccc(OC)cc5)[C@H]4C)c4ccccc43)c2)cc1	0.0601	0.778	-0.446	-2.57	-3.06	0.851	0.862 (inactive)	-0.976	-1.88	-0.967 (inactive)	-0.79	0.147 (inactive)	-3.05 (inactive)	-4.98 (inactive)	1.42 (inactive)	1.91 (inactive)	0.978 (inactive)	0.621 (inactive)	-1.99	-0.0525
[N-]=[N+]=Nc1ccccc1[C@@H]1OC(c2ccc(OCCCO)cc2)=N[C@]1(CCS(=O)(=O)c1ccccc1)C(=O)N1CCCCC1	-0.564	-0.56	-0.0675	-0.92	-0.739	-0.827	0.0238 (inactive)	-0.881	-0.923	-0.127 (inactive)	-0.644	1.69 (inactive)	-1.66 (inactive)	1.06 (inactive)	0.687 (inactive)	2.08 (inactive)	-0.0955 (inactive)	-0.933 (inactive)	-1.81	-0.202
O=C1OCC=C[C@H]2OC34C=CCN(c5ccc6ccccc6c5)C(=O)[C@H]3N(CCO)C(=O)[C@@H]4[C@@H]12 (stereo not given in full)	0.594	-0.355	0.379	-0.102	-0.29	-0.542	-0.252 (inactive)	1.02	-0.161	-0.0805 (inactive)	-0.147	-0.204 (inactive)	0.0073 (inactive)	-1.47 (inactive)	-0.649 (inactive)	0.195 (inactive)	-0.246 (inactive)	-0.118 (inactive)	0.403	0.0896
CC(=O)N1Cc2ccccc2C[C@@]2(N=C(c3ccc(OCCCO)cc3)O[C@H]2c2ccccc2)C1=O	-1.09	0.609	-1.31	-2.19	-3.36	1.8	0.234 (inactive)	-1.15	-0.438	-2.8 (inactive)	-1.33	-2.24 (inactive)	-4.82 (inactive)	-0.847 (inactive)	1.76 (inactive)	0.372 (inactive)	1.62 (inactive)	1.4 (inactive)	-4.8	0.0651
COc1ccccc1CN1C(=O)c2ccccc2[C@](Cc2ccccc2I)(C(=O)NCc2ccccc2)[C@@H]1c1ccc(CO)cc1	0.049	0.218	-0.733	-0.325	-1.92	0.37	0.368 (inactive)	-0.0456	-0.318	-0.5 (inactive)	-0.583	0.511 (inactive)	-1.05 (inactive)	-0.141 (inactive)	0.0993 (inactive)	-0.283 (inactive)	-0.331 (inactive)	0.363 (inactive)	-1.12	-0.16
COC(=O)[C@@]1(Cc2ccccc2)[C@H]2c3cc(C(=O)N(C)C)n(Cc4cc(F)c(F)c(F)c4)c3C[C@H]2CN1C(=O)c1ccccc1	-0.749	0.135	0.545	-2.11	-4.67	0.891	-1.35 (inactive)	-0.368	-0.951	-0.0085 (inactive)	0.0126	0.989 (inactive)	-0.402 (inactive)	-0.258 (inactive)	-0.0019 (inactive)	0.968 (inactive)	0.194 (inactive)	0.322 (inactive)	-0.963	0.272
COCCn1c(C(=O)N(C)C)cc2c1C[C@H]1CN(C(=O)c3ccccc3)[C@@](Cc3ccc(F)cc3)(C(=O)OC)[C@@H]21	0.428	-0.687	0.684	-0.259	-0.362	0.938	-0.499 (inactive)	0.172	-0.929	-0.774 (inactive)	-0.473	0.717 (inactive)	-0.665 (inactive)	-0.0005 (inactive)	0.535 (inactive)	1.02 (inactive)	0.0751 (inactive)	0.223 (inactive)	-0.38	0.0447
CC1(C)C(=O)C(c2ccccc2)=C2CN3C(=O)N(CCc4ccccc4)C(=O)C3(Cc3ccccc3)C=C21 (stereo not given)	-0.739	-0.295	0.54	-0.0119	0.0826	0.000299	-0.385 (inactive)	-0.871	-1.52	0.199 (inactive)	-0.752	1.4 (inactive)	-1.22 (inactive)	0.362 (inactive)	0.784 (inactive)	2.07 (inactive)	0.0474 (inactive)	0.222 (inactive)	-0.562	0.237
C=CC[C@@]1(C(=O)NCCN2CCOCC2)N=C(c2ccc(OCCCO)cc2)O[C@@H]1c1ccccc1CN=[N+]=[N-]	-0.0982	1.56	0.88	-2.94	-1.03	1.86	-0.224 (inactive)	-0.129	-0.029	-0.468 (inactive)	-0.0014	-1.4 (inactive)	0.331 (inactive)	0.45 (inactive)	0.466 (inactive)	-0.425 (inactive)	0.677 (inactive)	-0.498 (inactive)	-0.354	0.272
C/C=C/[C@H](CCn1cc([C@H](O)c2ccccc2)nn1)[Si](C)(C)c1ccc(OC)cc1	-0.0186	-0.358	-0.689	-1.58	-1.43	-1.4	0.644 (inactive)	-0.569	-0.629	0.22 (inactive)	0.0881	-0.289 (inactive)	0.183 (inactive)	-0.393 (inactive)	0.626 (inactive)	0.15 (inactive)	0.265 (inactive)	-0.0867 (inactive)	-0.187	-0.0936
CO[C@H]1O[C@H](CO)[C@@H](OC(=O)Nc2ccc(C(F)(F)F)cc2)[C@H](OC(=O)Nc2ccccc2)[C@@H]1OC(=O)Nc1ccccc1	-0.902	-0.133	-1.28	-2.72	-2.84	-0.901	-1.47 (inactive)	-0.828	0.469	-0.0537 (inactive)	-0.5	-0.332 (inactive)	-1.34 (inactive)	-0.798 (inactive)	0 (inactive)	0.0212 (inactive)	0.886 (inactive)	-0.053 (inactive)	-0.771	0.0468
CC(C)(C)OC(=O)CC[C@@]1(C(=O)N2CCOCC2)N=C(c2ccc(OCCCO)cc2)O[C@@H]1c1ccccc1N=[N+]=[N-]	0.962	0.122	0.169	-0.49	0.338	2.09	5.5 (inactive)	-0.499	-1.03	0.716 (inactive)	0.725	0.297 (inactive)	-0.894 (inactive)	0.668 (inactive)	-0.596 (inactive)	1.1 (inactive)	0.611 (inactive)	1.52 (inactive)	0.066	0.205
C[C@H]1C2[C@H](Cc3ccccc3)NC(=O)[C@]23C(=O)N[C@H](Cc2ccccc2)C(=O)N[C@H](Cc2ccccc2)C(=O)NC/C=C/CCC/C=C/C3[C@@H]2O[C@]12C (stereo not given in full)	0.144	1.58	-0.385	-1.01	-3.48	1.71	-0.77 (inactive)	-0.469	-1.08	-1.5 (inactive)	-1.6	-1.6 (inactive)	-0.121 (inactive)	0.453 (inactive)	-0.283 (inactive)	0.336 (inactive)	0.276 (inactive)	-0.934 (inactive)	-0.403	-0.0807
CC(C)NC(=O)[C@@H]1c2ccccc2C(=O)N(C2CCCCC2)[C@H]1c1ccc(CO)cc1	0.699	-0.209	0.581	-0.594	-2.04	1.54	-0.656 (inactive)	-0.811	0.103	1.08 (inactive)	-0.208	-0.63 (inactive)	-0.569 (inactive)	-0.131 (inactive)	0.36 (inactive)	0.052 (inactive)	0.126 (inactive)	-0.0549 (inactive)	-0.374	0.0124
OCCCc1cc[n+](Cc2cccc(OC(F)(F)F)c2)cc1	-0.0193	0.997	-1.18	0.277	-1.86	1.14	-0.487 (inactive)	-0.0293	-0.978	0.484 (inactive)	0.887	-1.08 (inactive)	0.499 (inactive)	-3.59 (inactive)	0.0898 (inactive)	0.616 (inactive)	0.453 (inactive)	0.159 (inactive)	-0.326	0.337
CCN(CC)c1ccc(N2CC=CC34O[C@@H]5/C=C\CCC(C)OC(=O)C5[C@H]3C(=O)N(CCCCCCO)[C@@H]4C2=O)cc1 (stereo not given in full)	1.21	-1.09	0.674	1.57	0.153	1.25	-1.02 (inactive)	0.0282	0.846	0.606 (inactive)	-0.105	-0.0746 (inactive)	0.384 (inactive)	-0.788 (inactive)	-0.497 (inactive)	0.251 (inactive)	1.37 (inactive)	1.59 (inactive)	1.56	-0.0545
